# Values joined by “and” are separate entries in the source; they are usually repeats but may differ in a detail not shown here. Equal entries are not always repeated. Hit rate of the full screen: of about 130,000 compounds, about 350 (0.27%) were called active. Rule as the data show it: active = z-score below about -2 (passing the limit was not always enough); inactive = the rest. Shown is part of a subset that was picked to be rich in actives.
# Assay: PubChem AID 504770
# Details: E. coli YBA685 rctB-dependent plasmid, OD600 growth, 3 h; hits give low values
row,SMILES,z-score
1,CC(=O)Oc1ccc2c(=O)c(-c3ccccc3)coc2c1C,0.9 (inactive)
2,COc1ccc(NS(=O)(=O)N(C)C)cn1,0.3 (inactive)
3,O=C(CCc1ccccc1)Nc1nnc(SCC(=O)N2CCCCCC2)s1,-0.2 (inactive)
4,NS(=O)(=O)c1cc(OCC(F)(F)F)ccc1OCC(F)(F)F,-0.85 (inactive)
5,O=C(CCSc1nc(-c2ccco2)cc(C(F)(F)F)n1)N1CCCC1,0.85 (inactive)
6,Cc1ccc(Cn2ccsc2=NC(=O)COC(=O)Cn2c(C)csc2=O)cc1,-3.3 (active)
7,O=C1Nc2ccccc2C1=Nc1cccc(C(F)(F)F)c1,-1.05 (inactive)
8,CN1CCCc2cc(-c3ccnc4ccccc34)ccc21,0.35 (inactive)
9,CS(=O)(=O)N1CCN=C1SCc1cccnc1,-0.85 (inactive)
10,CC(=O)NCc1n[nH]c(=O)c2ccccc12,-0.4 (inactive)
11,Cc1ccc(NC(=O)Cn2cc3c(n2)CCC(C)C3)c(Cl)c1 (stereo not drawn),-0.6 (inactive)
12,COc1ccc(-c2ocnc2C(=O)O)cc1,-0.1 (inactive)
13,CC1(C)CC(=O)c2c(SCCO)sc(C#N)c2C1,-0.35 (inactive)
14,O=c1c(/C=N/O)coc2ccc(Cl)cc12,-3.05 (active)
15,Cc1ccccc1C(=O)N(CC#N)CC#N,-0.6 (inactive)
16,Cc1ccccc1C(=O)CC#N,-3.2 (active)
17,CC(Sc1nc(N)nc(N)n1)C(=O)NC1(C#N)CCCCC1 (stereo not drawn),-0.4 (inactive)
18,COc1ccc(NC(=O)C(=S)N2CCCCC2)cc1,-0.45 (inactive)
19,O=C1C(=O)N(CCO)C(c2ccccc2)/C1=C(/O)c1ccccc1 (stereo not drawn),-0.3 (inactive)
20,CCOC(=O)C(Cc1ccccc1)C(=O)Nc1cccc(C)n1 (stereo not drawn),-0.4 (inactive)
21,Cc1nc(S(=O)(=O)NCc2ccc(-c3cccs3)cc2)cn1C,-0.2 (inactive)
22,Cc1nc(/N=C(/N)NC(=O)c2ccccc2)nc2ccccc12,0.6 (inactive)
23,CCCCn1c2ccccc2c2n[nH]c(=S)nc21,-0.4 (inactive) and 1.45 (inactive)
24,c1ccc(-n2nnnc2Sc2nc(C3CC3)n(-c3ccccc3)n2)cc1,0.25 (inactive)

row,SMILES,z-score
1,CC(N)C(=O)Nc1ccc2c(c1)Cc1ccccc1-2 (stereo not drawn),-1.1 (inactive)
2,CCNCC(=O)Nc1ccc(NC(C)=O)cc1,0.15 (inactive)
3,Cc1ccc2c(c1)c1c(n2CC(O)CN2CCCCC2)C(=O)CCC1 (stereo not drawn),-0.35 (inactive)
4,CCOc1ccc(/C=c2/sc3nnc(-c4ccccc4C)n3c2=O)cc1,-0.2 (inactive)
5,NC(=O)CSc1ccccc1NC(=O)c1cc(-c2cccs2)nn1-c1ccccc1,3.15 (inactive)
6,CC(C)CNC(=O)c1ccc(N(C)C)cc1,-1.2 (inactive)
7,C=CCN(C(=O)C1CCCC1)c1nc2c(s1)CCCC2,-1.05 (inactive)
8,CC(C(=O)O)C(C(=O)O)C(C)c1ccccc1 (stereo not drawn),-0.7 (inactive)
9,CC(=O)Oc1ccc(OC(C)=O)c2c1C1C=CC2CC1,0.85 (inactive)
10,Cc1ccccc1NC(=O)CSC(=O)c1ccccc1,0.6 (inactive)
11,N#CC1=C(N)C(C#N)(C#N)C(c2cccs2)C=C1C1CC1 (stereo not drawn),-0.95 (inactive)
12,Cc1nn(-c2ccccc2)c(OC(=O)c2ccc(Br)o2)c1Sc1ccccc1,0 (inactive)
13,Cc1cccc(-n2nc(C)c3c(C)cc(=O)oc32)c1,-3.15 (active)
14,CC1Cc2cc(S(=O)(=O)NCCC(=O)Nc3ccc(F)cc3F)ccc2N1C(=O)C1CC1 (stereo not drawn),-0.8 (inactive)
15,O=C(Cn1nnc(-c2ccccc2)n1)NC(=O)NCc1ccccc1,-0.5 (inactive)
16,CC(NC(=O)CC1=NS(=O)(=O)c2ccccc2N1)c1ccccc1 (stereo not drawn),0.8 (inactive)
17,COc1ccc(C(=O)Nc2ccc(-n3nncc3-c3ccccc3)cc2)cc1,-0.9 (inactive)
18,COC(=O)CC1=C(C(=O)OC)C2(C(=O)N1)C(C#N)=C(N)Oc1ccccc12 (stereo not drawn),0.45 (inactive)
19,CCS(=O)(=O)c1ccc2c(c1)N1CCS(=O)(=O)N=C1O2,0.9 (inactive)
20,CCN1CCN(C(=O)c2ccc(/C=C3/Sc4ccccc4N(Cc4ccccc4C)C3=O)cc2)CC1,0.25 (inactive)
21,O=S1(=O)CCN(Cc2cc(F)cc3c2OCOC3)CC1,0.35 (inactive)
22,Cc1ccc(C(C(=O)NCc2ccccc2)N(Cc2ccco2)C(=O)Cn2nnc3ccccc32)cc1 (stereo not drawn),-0.35 (inactive)
23,O=C(NC1CCCC1)c1cc(-c2ccc(Br)cc2)on1,-2.5 (active)
24,O=C(CSC1=NC2(CCCC2)Nc2ccccc21)Nc1ccc2c(c1)OCCO2,0 (inactive)
